VP16 counter: VP16 counterscreen qHTS for inhibitors of ROR gamma transcriptional activity | Drosophila S2 Gal4-VP16 UAS-luciferase, luminescence, 20 h | actives 3.5% (n = 310,000) | Potency, µM (highest dose often 53.6 µM), without a hit: top-dose activity, negative = inhibition, actives largely listed as inhibitors;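 further: Gal4-VP16 expression switched on by copper sulfate through the metallothionein promoter; nearly all actives have a fitted effect of over 50% in size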
KinaseGlo FLuc: Counterscreen for Luciferase (Kinase-Glo TM) Inhibition | Kinase-Glo luciferase, ATP luminescence, 8 min | Luciferin 4-monooxygenase (Photuris pensylvanica), Q27757 | Potency, µM (highest dose often 38.3 µM), for inactives: top-dose activity change, negative = inhibition, usual class: inhibitors | actives 0.28% (n = 200,000); further: nearly all actives have a fitted effect of over 60% in size
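Substrate mix (final 50 mM imidazole pH 7.2, 50 mM KCl, 7 mM MgCl2, 10 uM ATP, 0.01% Tween 20, 0.05% BSA) plus pin-tool compound, then Kinase-Glo detection mix; 8 min ambient, luminescence read.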
RORgamma inh: qHTS for inhibitors of ROR gamma transcriptional activity. Nuclear receptor ROR-gamma (Mus musculus), P51450. actives 5.4% (n = 310,000). AID 2551, 2010. Potency, µM (series often up to 53.6 µM), without a hit: at the highest dose activity change, negative = inhibition, hits mostly inhibitors. Drosophila S2 Gal4-RORgamma UAS-luciferase reporter, 20 h; further: nearly all actives have a fitted effect of over 60% in size
Target sequence (P51450 whole entry, looked up, the tested form may be a part): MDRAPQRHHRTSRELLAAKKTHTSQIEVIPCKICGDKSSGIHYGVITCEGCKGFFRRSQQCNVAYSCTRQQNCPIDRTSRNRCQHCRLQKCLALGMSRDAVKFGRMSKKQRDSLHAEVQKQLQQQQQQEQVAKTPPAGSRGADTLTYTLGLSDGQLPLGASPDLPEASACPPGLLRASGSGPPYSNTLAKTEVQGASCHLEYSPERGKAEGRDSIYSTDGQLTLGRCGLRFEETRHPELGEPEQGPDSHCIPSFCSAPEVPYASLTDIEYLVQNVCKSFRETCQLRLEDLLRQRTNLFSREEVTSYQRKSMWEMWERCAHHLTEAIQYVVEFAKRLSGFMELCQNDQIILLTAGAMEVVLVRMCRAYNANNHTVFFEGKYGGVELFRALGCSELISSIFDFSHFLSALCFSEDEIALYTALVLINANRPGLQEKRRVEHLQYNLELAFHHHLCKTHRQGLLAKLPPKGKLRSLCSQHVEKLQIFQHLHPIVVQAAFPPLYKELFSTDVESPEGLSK
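Schneider cells (Drosophila), stable Gal4 DBD–ROR gamma + UAS-luc; 1 hr cmpd preincubation; Cu2+ induction 700 uM final; 20 hr ambient; luminescence.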
* hit, by the source's call; [ ] = dose if it differs, or a comment. A selection: hits, their analogues and other compounds. The true share with any hit is near 6.4%. The call rests on the fitted dose curve; in most records, active means well fitted curve in the direction sought with a large enough effect; inconclusive means small, poorly fitted or top-dose-only effect, or another doubt; inactive means no such curve, though single readings can be large; an effect the other way counts as inactive or inconclusive. On the % scale 0 is the no-effect control and ±100 the full control effect; potency means the concentration at half of the fitted maximal effect.

Screening Cc1ccc(NC(=S)N2CCSC2c2cccs2)cc1 (configuration not stated) returned VP16 counter inconclusive, KinaseGlo FLuc -4.3% and RORgamma inh inconclusive.
`CCOC(=O)c1ccc(NC(=S)NCCc2ccc(OC)c(OC)c2)cc1` gave VP16 counter inconclusive and RORgamma inh 10µM*.
For N#Cc1c(N)nc(SCC(=O)OCc2ccccc2)c(C#N)c1-c1ccco1 the results were VP16 counter 1.7%, KinaseGlo FLuc -0.7% and RORgamma inh 0.3%.
`O=C(NCc1ccc2c(c1)OCO2)c1ccc(Cl)nc1` gave VP16 counter -0.8%, KinaseGlo FLuc 2.8% and RORgamma inh -7.7%.
Cc1ccc(NC(=O)Nc2ccccc2C(N)=O)cc1 was read as VP16 counter 18.6% and RORgamma inh 15.6%.
`C=CCn1c(SCC(=O)NC2CCCC2)nnc1-c1ccccn1` gave VP16 counter -3.9% and RORgamma inh 5.62µM*.
Cc1cc(C(C)(C)C)cc(C)c1COC(=O)c1cccnc1 was read as VP16 counter -2.5% and RORgamma inh inconclusive.
COc1c(/C=N/Nc2ccc([N+](=O)[O-])cc2[N+](=O)[O-])c(C)nn1-c1ccccc1 was read as VP16 counter -4.1%, KinaseGlo FLuc -4.2% and RORgamma inh -1.1%.
Cc1ccc(C)c(C(=O)COc2ccccc2[N+](=O)[O-])c1 was read as VP16 counter 12.6µM*, KinaseGlo FLuc 3.7% and RORgamma inh -97.3%.
Screening CCC(C)NC(=O)c1cc(S(=O)(=O)N2CCCCC2)c[nH]1 (configuration not stated) returned VP16 counter 1.6% and RORgamma inh -1.1%.
Screening NC(=O)N/N=C/c1ccccc1OC(=O)c1cc2ccccc2oc1=O returned VP16 counter 0.1% and RORgamma inh -36.3%.
Screening CC(C)C[C@@H](NC(=O)[C@@H](O)[C@H](N)Cc1ccccc1)C(=O)O returned VP16 counter 2.4%, KinaseGlo FLuc 0.9%[39.9 µM] and RORgamma inh 0.9%.
For O=C(NCc1ccco1)c1ccc2c(=O)n(-c3ccccc3)c(=S)[nH]c2c1 the results were VP16 counter -4.9%, KinaseGlo FLuc -2.4% and RORgamma inh -15.2%.
CCN(CC)c1ccc(/C=N/NC(=O)c2ccc3nc[nH]c3c2)c(O)c1 was read as VP16 counter -28.1% and RORgamma inh inconclusive.
`Oc1c(N=Nc2ccccn2)ccc2ccccc12` gave VP16 counter -74.2%, KinaseGlo FLuc 11.2µM* and RORgamma inh 0.112µM*.
For CN(C)CCNc1ncnc2c1sc1nc(-c3ccccc3)c3c(c12)CCCC3 the results were VP16 counter 2.82µM* and RORgamma inh inconclusive.
`Oc1ccccc1N=Cc1ccc[nH]1` gave VP16 counter 10.6%, KinaseGlo FLuc 1.6% and RORgamma inh inconclusive.
COc1ccc(C2CC2/C(=N/O)c2ccccn2)cc1 (configuration not stated) was read as VP16 counter 3.16µM*, KinaseGlo FLuc -4.8% and RORgamma inh inconclusive.
For Cc1nn(-c2ccccc2)c(N2CCCC2)c1/C=N/O the results were VP16 counter 5.2%, KinaseGlo FLuc -3.8% and RORgamma inh 19.0%.
CC1C(=O)C(C)C(c2cccc(Br)c2)NC1c1cccc(Br)c1 (configuration not stated) was read as VP16 counter 2.8% and RORgamma inh 8.8%.
COc1ccc(C2(C)NC(=O)NC2=O)cc1OC (configuration not stated) was read as VP16 counter -1.7% and RORgamma inh -2.6%.
Screening CCCc1nc2ccccc2c(=O)n1/N=C/c1ccc(O)cc1O returned VP16 counter 20µM*, KinaseGlo FLuc -2.9% and RORgamma inh inconclusive.
`Cc1cc(-c2n[nH]c(=S)n2/N=C/c2ccc(C)s2)n[nH]1` gave VP16 counter -8.7%, KinaseGlo FLuc -0.8% and RORgamma inh -35.9%.
N#Cc1cc(-c2ccccc2)[nH]c1-c1nccc2ccccc12 was read as VP16 counter inconclusive and RORgamma inh 10µM*.
S=C(NCc1ccccc1)Nc1ccncc1 was read as VP16 counter 14.1µM* and RORgamma inh -10.5%.
`O=C/C(=C\Nc1ccccn1)c1nc2ccccc2o1` gave VP16 counter inconclusive, KinaseGlo FLuc -4.3% and RORgamma inh inconclusive.
For COc1ccc(N=[N+]([O-])c2ccc(OC)cc2)cc1 the results were VP16 counter inconclusive and RORgamma inh 8.91µM*.
For CNC1=C(Cl)C(=O)c2ccncc2C1=O the results were VP16 counter 5.62µM*, KinaseGlo FLuc -10.2% and RORgamma inh 2.82µM*.
Screening C[C@@H]1C(=O)O[C@H]2[C@H](O)[C@@]34[C@H]5CC(C(C)(C)C)[C@]36[C@H](OC(=O)[C@H]6O)O[C@]4(C(=O)O5)[C@@]12O (some centres not stated) returned VP16 counter 2.7% and RORgamma inh -24.1%.
CN1CCN(Cc2cc(Cl)c3cccnc3c2OC(=O)c2cccs2)CC1 was read as VP16 counter 12.6µM*, KinaseGlo FLuc -1.8% and RORgamma inh 4.47µM*.
For O=C(Nc1nnc(C2=COCCO2)o1)c1cccc(Br)c1 the results were VP16 counter 0.501µM* and RORgamma inh 0.355µM*.
Screening COCCCC1CCN(C(=O)c2cc(COc3cc(C)ccc3C)on2)CC1 returned VP16 counter 2.7% and RORgamma inh 12.2%.
For CCn1c(=O)c([N+](=O)[O-])c(NCCN(C)C)c2ccccc21 the results were VP16 counter 27.2%, KinaseGlo FLuc -0.2% and RORgamma inh -11.8%.
`Cc1ccc(C)c(N/N=C2\CCCNC2=O)c1` gave VP16 counter 10.6%, KinaseGlo FLuc -1.4% and RORgamma inh -1.8%.
CNC(=O)C(=O)Nc1cc2c3c(c1)CCN3C(=O)CC2 was read as VP16 counter -0.1% and RORgamma inh -22.4%.
For CN=c1scc(C)n1/N=C/c1cc(Br)c(O)c(Br)c1 the results were VP16 counter -0.4%, KinaseGlo FLuc 6.3% and RORgamma inh 3.7%.
For Cc1cc(N/N=C/c2ccc(N(C)C)cc2)nc(NCc2ccccc2)n1 the results were VP16 counter -3.2% and RORgamma inh -27.9%.
For C/C=C(\C)[C@H](O)C[Si](C)(C)c1ccccc1 the results were VP16 counter -0.6%, KinaseGlo FLuc 2.7% and RORgamma inh -15.3%.
For CC(C)c1ccccc1NC(=S)N1CCN(Cc2ccc3c(c2)OCO3)CC1 the results were VP16 counter inconclusive, KinaseGlo FLuc 0.4% and RORgamma inh 11.2µM*.
`CN(CC(=O)NCCc1ccc(S(N)(=O)=O)cc1)S(=O)(=O)/C=C/c1ccccc1` gave VP16 counter 14.6% and RORgamma inh -7.7%.
COC(=O)[C@@]1(Cc2ccc(F)cc2)[C@H]2c3cc(C(=O)N(C)C)n(Cc4ccsc4Br)c3C[C@H]2CN1C(=O)c1ccccc1 was read as VP16 counter 0.9%, KinaseGlo FLuc -1.9% and RORgamma inh 12.7%.
